# Screens as filed in PubChem.
# Most compounds without a hit are left out; they make up all but 11% or so of the library.
# HCV inhibitor – HCV inhibition; Huh7.5.1 HCVcc-Cre infection, luciferase reporter, 44 h; Potency, µM (doses to about 41.8 µM), without a hit: top-dose activity change, negative = inhibition, most hits filed as inhibitors; hit rate 3.4% among 340,000; AID 651820
#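 After 44 h co-culture of compound, cells and HCVcc-Cre (~0.5 moi), substrate is added for 15 min at room temperature and luciferase measured over 15 sec. Cells were seeded at 1,000/well and pre-cultured 4 h.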
# Pf growth 96h – P. falciparum growth inhibition at 96 hours. P. falciparum luciferase reporter growth, 96 h. Potency, µM (top dose mostly 28.7 µM), for inactives: at the highest dose activity change, negative = inhibition, hits mostly inhibitors. hit rate 6.9% among 320,000. AID 504834
#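 Readout is luminescence from an integrated firefly luciferase in P. falciparum. Red cells, 2% hematocrit and 0.05% parasitemia final, were cultured with compound through two parasite generations (96 hours) at 37 C, 5% CO2.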
# AMA1 RON2 block – AMA1-RON2 (P. falciparum) interaction inhibition; AlphaScreen AMA1-biotinylated RON2 peptide binding; Potency, µM (series often up to 58.2 µM), without a hit: top-dose activity change, negative = inhibition, actives largely listed as inhibitors; hit rate 0.2% among 360,000;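 further: 0% = vehicle wells and -100% = peptide control; nearly all actives have a fitted effect of over 45% in size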
#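 AMA1 (3D7) with his tag at 25 nM final met compounds first, then biotinylated RON2 peptide at 25 nM; detection used donor plus acceptor beads, 10 µg/mL apiece, read by AlphaScreen after 30 min at room temperature.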
# Pf growth 48h – P. falciparum growth inhibition at 48 hours (one generation); P. falciparum luciferase growth in erythrocytes, 48 h; Potency, µM (highest dose often 28.7 µM), for inactives: at the highest dose activity change, negative = inhibition, usual class: inhibitors; hit rate 5.9% among 310,000
#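 Luciferase-expressing P. falciparum in infected erythrocytes (2% hematocrit, 0.1% parasitemia final) in RPMI 1640/0.5% Albumax were exposed to compound for 48 hours at 37 C, 5% CO2; growth read as luminescence.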
# * marks the source's active call; other numbers are inactive results; ? = inconclusive; · = no result given; [ ] = dose if it differs, or a comment. The call rests on the fitted dose curve; in most records, active means well fitted curve in the direction sought with a large enough effect; inconclusive means small, poorly fitted or top-dose-only effect, or another doubt; inactive means no such curve, though single readings can be large; an effect the other way counts as inactive or inconclusive. Unless noted, on the % scale 0 is the no-effect control and ±100 the full control effect; potency means the concentration at half of the fitted maximal effect.
SMILES,HCV inhibitor,Pf growth 96h,AMA1 RON2 block,Pf growth 48h
COc1cc(-c2nnc(CSc3nnc(Nc4ccc(Oc5ccccc5)cc4)s3)o2)cc(OC)c1OC,5.62µM*,?,18.7%,?
COc1ccc(NC(=O)CN(C)C(=O)Cn2cnc3c2c(=O)n(C)c(=O)n3C)cc1,?,18.5%,2.1%,-15.9%
COc1cc(Br)c(C(C)NC(=O)c2ccccc2)cc1OC (stereo not drawn),14.2%,11.7µM*,0.0%,13.1µM*
COc1cc(NC(C)CCCN)c2ncccc2c1 (stereo not drawn),?,0.329µM*,28.0%,0.415µM*
Cc1cccc(OCCC(=O)Nc2ccc(S(=O)(=O)N3CCCC3)cc2)c1,?,-0.6%,-2.1%,?
C#CCNC(=O)C1=C[C@@H](c2ccc(C(F)(F)F)cc2)[C@H](CCCO)[C@@H](OCC)O1,6.9%,11.7µM*,7.3%,?
O=C(CSc1nc2c(c(=O)n1-c1ccc(Cl)cc1)SCC2)Nc1nccs1,1.7%,-7.8%,8.4%,5.22µM*
COc1ccc2c(c1OC)C(=O)N1c3ccccc3SC21 (stereo not drawn),20.2%,121.3%,3.7%,226.2%
COc1cccc(/C=C/C(=O)OCC(=O)Nc2cccc(S(=O)(=O)N3CCOCC3)c2)c1OC,-4.1%,15.7%,-5.0%,-15.9%
N=c1c(C(=O)NCC2CCCO2)cc2c(=O)n3ccccc3nc2n1Cc1ccc(Cl)cc1 (stereo not drawn),?,?,17.5%,10.4µM*
Cc1ccc2nc(C)cc(N3CCOCC3)c2c1,10µM*,·,-1.7%,0.8%
CCOc1ccccc1-n1c(=O)c2ccccc2c2ccccc2c1=O,33.6%,32.8%,4.1%,13.4%
CCOc1nc(C)cc(C)c1S(=O)(=O)c1cccc(C)c1,·,0.0%,·,-25.1%
COc1ccccc1Nc1ncnc2c1c(C)c(C)n2CCCN(C)C,3.98µM*,0.0%,-8.2%,0.0%
O=C(Cn1cnc2cc([N+](=O)[O-])ccc2c1=O)NCCc1ccc(Cl)cc1,14.1µM*,11.4%,-5.6%,11.0%
CCOC(=O)Cn1nnnc1C(CC)N(Cc1ccccc1)Cc1cc2cc(C)ccc2[nH]c1=O (stereo not drawn),7.3%,?,-0.3%,·
O=C(Nc1ccccc1SC(=O)c1ccccc1)c1ccccc1,·,·,-19.1%,·
CN1CCN(Cc2cc(=O)n3ccsc3n2)CC1,5.5%,?,19.1%,-4.6%
C/C(=N\NC(=O)c1cc2ccccc2cc1O)c1ccc2c(c1)OCO2,-2.8%,5.22µM*,29.2%,6.57µM*
Cc1ccc(OCCC(=O)Nc2ccc(C)c(S(=O)(=O)N3CCOCC3)c2)cc1,?,?,-5.6%,?
COc1ccc2nc(C)cc(N3CCN(c4ccccc4)CC3)c2c1,22.4µM*,9.28µM*,?,13.1µM*
O=S(=O)(NCC(c1cccnc1)N1CCN(c2ccccc2F)CC1)c1cccs1 (stereo not drawn),-2.4%,?,8.8%,13.1µM*
O=C(Nc1cccc(Cl)c1)c1ccc(=O)[nH]n1,10.2%,42.0%,19.0%,·
CN(C(=O)c1cc(-c2cccs2)nn1-c1ccccc1)C1CCS(=O)(=O)C1 (stereo not drawn),·,·,-6.7%,·
Cc1ccc(O)c(C(=O)c2coc(=N)c(C(=O)NC(C)C)c2)c1,-11.0%,·,-8.3%,?
SMILES,HCV inhibitor,Pf growth 96h,AMA1 RON2 block,Pf growth 48h
Cc1ccc(S(=O)(=O)N(C)C[C@@H]2Oc3ccc(NS(C)(=O)=O)cc3CC(=O)N([C@H](C)CO)C[C@@H]2C)cc1,2.82µM*,·,13.5%,·
Cc1cccc(CN2CCCC(C(=O)Nc3ccccc3Oc3cccnc3)C2)c1 (stereo not drawn),4.1%,-4.9%,-0.2%,9.28µM*
CC(C)CCSc1nc(N2CCOCC2)c2c(c1C#N)CC(C)(C)OC2,?,3.4%,-2.9%,9.28µM*
Cc1cc(C(=O)CSc2nc(N)cc(=O)[nH]2)c(C)n1CCc1ccc(F)cc1,?,3.1%,-9.6%,1.6%
Cc1nnc(SCC(=O)N2CC(=O)Nc3ccccc32)s1,-0.5%,16.9%,-1.9%,-8.3%
Cc1cccc(OCCCC(=O)Nc2ccc(Cl)c(S(=O)(=O)N3CCOCC3)c2)c1,7.94µM*,?,-1.3%,?
Nc1ncnc2c1C1(CCCCC1)Cc1ccccc1-2,-1.1%,8.28µM*,-16.6%,-15.7%
CCN(CC)CCn1c(NC(=O)c2ccc(C)cc2)nc2ccccc21,?,6.57µM*,62.6%,121.3%
COc1ccc(S(=O)(=O)NCc2ccc(C(=O)NCCN(C)Cc3ccccc3)cc2)cc1,·,·,-2.1%,·
CC(=O)Nc1cccc(-c2csc(C(O)c3ccccc3)n2)c1 (stereo not drawn),·,·,0.0%,·
COc1ccc(NC(=O)Nc2c(SC)nsc2SC)cc1,24.1%,?,7.7%,9.9%
O=C(O)c1cccc(N2C(=O)CSC2=S)c1,15.2%,5.86µM*,10.2%,·
COc1ccc2nc(C)cc(N3CCOCC3)c2c1,20.0%,42.9%,-6.0%,7.4%
CC1CCCCC1NC1CCN(C)CC1 (stereo not drawn),?,9.28µM*,-2.2%,-6.5%
CC(C)CN1CCN(Cc2cccn2-c2ccccn2)CC1CCO (stereo not drawn),6.9%,8.28µM*,-3.1%,55.3%
CCC(=O)NC(=S)Nc1ccc(NC(=O)c2ccco2)cc1,-12.1%,?,-13.5%,?
COc1ccccc1-c1cccc(-c2nc(C(=O)Nc3nccs3)cc3c2[C@@H](CCO)N(C(=O)CC2CC2)C3)c1,·,·,85.6%,·
COc1ccccc1NC(=O)NCC(=O)Nc1ccc(F)c(F)c1,-5.5%,12.7%[5.75 µM],-13.2%,-6.4%
CC(=O)N1CCc2cc(S(=O)(=O)NCC(=O)NCc3ccccc3Cl)ccc21,5.9%,9.28µM*,-9.1%,-13.6%
COc1cc(C2(C)SCCCS2)cc(OC)c1OC,·,·,-6.2%,·
O=C(Nc1ccc(Cl)cc1)N1CCN(c2ccccc2)CC1,?,11.7µM*,7.8%,?
CCN(C(=O)c1nn(-c2ccc(OC)cc2)c(=O)c2c1c1ccccc1n2C)c1ccc(OC)cc1,19.6%,-1.2%,18.4%,-10.5%
CC(=O)Cn1nnc2sc3c(c2c1=O)CCC(C(C)(C)C)C3 (stereo not drawn),?,-12.4%,1.3%,239.6%
C[C@H]1COC2=C1C(=O)C(=O)c1c2ccc2c1CCCC2(C)C,?,?,28.2µM*,?
COc1ccc(OC)c(C(=O)CSc2nnc(Cc3cccs3)n2CCc2ccccc2)c1,?,13.1µM*,11.4%,11.7µM*
SMILES,HCV inhibitor,Pf growth 96h,AMA1 RON2 block,Pf growth 48h
O=C(CSc1nnc(CNc2ccc(F)cc2)o1)N1c2ccccc2Sc2ccccc21,10µM*,?,-17.5%,?
C=CCn1c(NC(=O)c2ccco2)nc2ccccc21,-19.3%,11.4%,77.2%,11.7µM*
CCOC(CCNC(=O)c1cn(CC(C)C)c(=O)c2c1c1ccccc1n2C)OCC,14.2%,0.522µM*,18.1%,-16.7%
O=C(Nc1ccc(SC(F)F)cc1)C1=COCCO1,-22.8%,1.65µM*,10.1%,140.9%
COc1cccc(Nc2nnc(SCc3cc([N+](=O)[O-])cc4c3OCOC4)s2)c1,11.2µM*,-3.2%[5.75 µM],-7.4%,-20.2%
CC(=O)NCc1nc2ccccc2n1Cc1ccccc1F,13.3%,2.08µM*,-16.8%,34.5%
N#Cc1c(NCc2ccccc2)ccnc1NCc1cccnc1,7.08µM*,-20.1%,18.6%,?
O=C(NN=Cc1cc(Cl)ccc1[N+](=O)[O-])c1ccco1,-19.5%,·,20.5%,·
